Some test systems named below: SR leukemia; RPMI-8226 leukemia; OVCAR-8 ovarian; OVCAR-5 ovarian; OVCAR-4 ovarian; SK-OV-3 ovarian; IGROV1 ovarian; OVCAR-3 ovarian; HS 578T breast; T-47D breast; BT-549 breast; MDA-MB-435 melanoma; MCF7 breast; HCT-116 colon; HCC-2998 colon; KM12 colon; SW-620 colon; NCI/ADR-RES ovarian.
What all share (test): NCI-60 one-dose screen, 48 h (100 = growth as untreated, 0 = no growth, -100 = all killed)
Conditions in all cases: 10 µM unless noted

Each structure is given as a SMILES string. This is part of a sample that, as a whole, favours compounds with a hit. Of some 83,000 tested, about 20% had one in any assay.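 Note: values are percent growth. 100 is the growth of untreated cells, values between 100 and 0 indicate rising inhibition; between -100 and 0 indicates cell death.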 A number with no mark means an inactive call. Active and inactive are the calls of the source. The calls were made as follows: active = growth percent below 10; inactive = the rest.

For the molecule `Cc1c(C(=O)O)nnn1-c1nccs1`, the growth was 101% in the experiment on SR leukemia; 93% in the experiment with RPMI-8226 leukemia; 91.6% in the experiment with OVCAR-8 ovarian; 104% in the experiment with OVCAR-5 ovarian; 96.7% with OVCAR-4 ovarian; 90.8% in the experiment on SK-OV-3 ovarian. For the same molecule, the growth in the experiment on IGROV1 ovarian was 104%; in the experiment with OVCAR-3 ovarian, 106%; with HS 578T breast, 86.9%; with T-47D breast, 90.4%; in the experiment on BT-549 breast, 96.4%; with MDA-MB-435 melanoma it was 96.2%. The growth was 99.6% in the experiment on MCF7 breast, 89.5% in the experiment on HCT-116 colon, 113% in the experiment on HCC-2998 colon and 98.8% in the experiment with KM12 colon.
In the case of `Cc1csc(NC(=O)c2sc3nc(-c4cccs4)ccc3c2N)n1`, the growth with SR leukemia was 81.5%; in the experiment with RPMI-8226 leukemia, 81.1%; in the experiment on OVCAR-8 ovarian it was 97%; in the experiment with OVCAR-5 ovarian, 116%; in the experiment with OVCAR-4 ovarian, 114%; in the experiment with SK-OV-3 ovarian, 96.1%. For the same molecule, the growth in the experiment with IGROV1 ovarian was 109%; with OVCAR-3 ovarian, 111%; with HS 578T breast, 99.5%; in the experiment with MDA-MB-435 melanoma, 108%; with SW-620 colon it was 99.4%; in the experiment on MCF7 breast, 71.3%. The growth in the experiment on HCC-2998 colon is 114%; in the experiment with KM12 colon, 92.9%.
For the molecule `Nc1c(-c2nc3ccccc3c(=O)[nH]2)nnn1-c1ccc(Cl)cc1`, the growth was 56.2% in the experiment with SR leukemia; 90.6% in the experiment with RPMI-8226 leukemia; 56.1% in the experiment on OVCAR-8 ovarian; 97.8% in the experiment on OVCAR-5 ovarian; -4.08% (active) in the experiment on OVCAR-4 ovarian; 68.5% in the experiment on SK-OV-3 ovarian. In addition, the growth was 83% in the experiment with IGROV1 ovarian; 89.2% in the experiment with OVCAR-3 ovarian; 56.4% in the experiment on NCI/ADR-RES ovarian; 27.2% in the experiment with T-47D breast; 77.8% in the experiment on BT-549 breast; 83.3% in the experiment on MDA-MB-435 melanoma. Further, the growth in the experiment on SW-620 colon is 99.2%; in the experiment on MCF7 breast it was 90%; with HCT-116 colon, 78.8%; with HCC-2998 colon, 104%.
Take `O=c1oc2ccc(Cl)cc2cc1-c1cs/c(=N/N=C\c2ccc(Cl)cc2)n1/N=C/c1ccc(Cl)cc1`: the growth in the experiment with SR leukemia was 83.4%; in the experiment with RPMI-8226 leukemia it was 103%; with OVCAR-8 ovarian, 96.5%; with OVCAR-5 ovarian, 107%; in the experiment on OVCAR-4 ovarian, 98.5%; in the experiment with SK-OV-3 ovarian it was 111%. Moreover, the growth in the experiment on IGROV1 ovarian was 108%; in the experiment with HS 578T breast, 101%; in the experiment on NCI/ADR-RES ovarian, 106%; in the experiment on T-47D breast it was 87.5%; with BT-549 breast, 109%; in the experiment on MDA-MB-435 melanoma, 103%. Besides, the growth was 95.7% in the experiment on MCF7 breast, 91.9% with HCT-116 colon, 103% with HCC-2998 colon and 107% in the experiment on KM12 colon.
On to `CO/C(=C1/NC(=O)C(Cc2ccc(O)c(Br)c2)N(C)C(=O)C(C)NC(=O)CCC/C=C(\C)CCC(C)OC1=O)c1ccccc1` (stereo unspecified), for which the growth is -25.9% (active) with SR leukemia; -57.4% (active) with RPMI-8226 leukemia; -14.6% (active) with OVCAR-8 ovarian; -2.82% (active) in the experiment with OVCAR-5 ovarian; 0.0232% (active) in the experiment on OVCAR-4 ovarian; -42.2% (active) in the experiment with SK-OV-3 ovarian. In addition, the growth in the experiment on IGROV1 ovarian is -80% (active); with OVCAR-3 ovarian it was -67.5% (active); in the experiment with HS 578T breast, -34% (active); in the experiment on T-47D breast, -0.228% (active); with MDA-MB-435 melanoma, 3.86% (active); with SW-620 colon, 18.2%. Besides, the growth was -17.5% (active) in the experiment on MCF7 breast, 8.19% (active) with HCT-116 colon, -36.6% (active) with HCC-2998 colon and 26.9% in the experiment on KM12 colon.
In the case of `CC(=O)NCC(=O)Nc1ccc(-c2nnc3ccccn23)nc1.CC(=O)NCC(=O)Nc1ccc(-c2nnc3ccccn23)nc1.[Pt+2]`, the growth with SR leukemia is 104%; in the experiment with RPMI-8226 leukemia, 108%; in the experiment with OVCAR-8 ovarian, 94.3%; in the experiment with OVCAR-5 ovarian it was 114%; with OVCAR-4 ovarian, 119%; in the experiment on SK-OV-3 ovarian, 112%. In addition, the growth is 106% in the experiment on IGROV1 ovarian; 107% in the experiment on OVCAR-3 ovarian; 104% with HS 578T breast; 105% with T-47D breast; 114% in the experiment on BT-549 breast; 114% in the experiment with MDA-MB-435 melanoma. The growth with SW-620 colon is 105%; in the experiment with MCF7 breast it was 110%; in the experiment with HCT-116 colon, 95.4%; in the experiment on HCC-2998 colon, 106%; with KM12 colon, 109%.
For the molecule `COc1ccc(/C(C)=C(\c2ccc(Cl)cc2)c2ccc(OCCN(C)C)cc2)cc1F`, the growth was -32% (active) in the experiment with SR leukemia; -29.2% (active) in the experiment with RPMI-8226 leukemia; 65.5% with OVCAR-8 ovarian; 78% in the experiment with OVCAR-5 ovarian; 56.1% with OVCAR-4 ovarian; 92.9% in the experiment with SK-OV-3 ovarian. The growth in the experiment with IGROV1 ovarian was 47.6%; in the experiment on HS 578T breast, 64.3%; with NCI/ADR-RES ovarian it was 78.9%; with T-47D breast, 77.3%; in the experiment on BT-549 breast, 87.7%; in the experiment on MDA-MB-435 melanoma, 51.5%. The growth in the experiment with MCF7 breast is 31.8%; in the experiment on HCT-116 colon it was 43.6%; with HCC-2998 colon it was 25.4%; in the experiment with KM12 colon, 34.2%.
With `CN1C[C@@H](c2ccc(Cl)cc2)[C@]2(NC(=S)N(c3ccc(F)c(Cl)c3)C2=O)[C@@]12C(=O)NC1C=CC(Cl)=C[C@H]12` (stereo partly specified), the growth in the experiment on SR leukemia was 0.495% (active); in the experiment with RPMI-8226 leukemia, 2.67% (active); in the experiment with OVCAR-8 ovarian, 60%; with OVCAR-5 ovarian, 52.8%; in the experiment with OVCAR-4 ovarian, 57%; in the experiment on SK-OV-3 ovarian, 80.7%. The growth was 41.9% with IGROV1 ovarian; 77.6% with HS 578T breast; 42% in the experiment on NCI/ADR-RES ovarian; 21% in the experiment on T-47D breast; 21.6% in the experiment with BT-549 breast; 56.8% with MDA-MB-435 melanoma. Further, the growth with MCF7 breast is 18%; in the experiment with HCT-116 colon, -49% (active); in the experiment on HCC-2998 colon it was 77.8%.

For the origin of these results see PubChem BioAssay (NCI).
